Source: PubChem BioAssay (several laboratories)
Compounds with a hit are over-represented: about 2.7% of the library has one in this group of screens.
rCAG binder-1 = binders of r(CAG) RNA repeats, primary screen, biochemical, fluorescence | r(CAG) RNA repeat, TO-PRO-1 dye displacement fluorescence | inhibition, % at 3 µM | actives 1.3% (n = 370,000);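 active = inhibition above the plate cutoff, the mean of all test compounds on that plate plus 3 SD, cut at about 35% in these data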;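 note: 0% = DMSO alone and 100% = 100 µM mitoxantrone as full dye displacement; higher means more dye released from RNA so lower well fluorescence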
NadD inh = inhibitors of S. aureus NadD, primary screen, biochemical, colorimetric, uHTS. inhibition, % at 20 µM. actives 0.78% (n = 360,000). purified NadD enzyme, colorimetric absorbance read-out. Nicotinate-nucleotide adenylyltransferase NadD (Staphylococcus aureus N315); in the data active = inhibition above about 26%
bovine MsrA act = bovine MsrA enzyme activators, primary screen, biochemical, absorbance, HTS; Methionine sulfoxide reductase A (Bos taurus); purified bovine MsrA, absorbance read-out; activation, % at 10.6 µM; actives 0.3% (n = 360,000); AID 602163, 2012; in the data active = activation above about 7.5%;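 note: 0% = vehicle and 100% = reference activator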
MsrA inh = bovine MsrA enzyme inhibitors, primary screen, biochemical, absorbance, HTS | actives 0.75% (n = 360,000) | purified bovine MsrA, absorbance read-out | inhibition, % at 15.5 µM | AID 651718, 2012; in the data active = inhibition above about 4.5%;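 note: 0% = vehicle wells with enzyme and 100% = reference inhibitor wells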
rCAG binder conf = small molecules binding CAG repeat RNA – biochemical, fluorescence, confirmation; shares compounds with rCAG binder-1; r(CAG) RNA repeat, TO-PRO-1 dye displacement fluorescence; inhibition, % at 3 µM; actives 70% (n = 4,300); AID 652065, 2013;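 active = inhibition above a per-plate cutoff, the mean inhibition of sample wells plus 3 SD, cut at about 35% in these data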;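 note: loss of TO-PRO-1 fluorescence as compound displaces dye from 1x1 AA loop RNA; 0% = DMSO only wells and 100% = 100 µM mitoxantrone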
DNA CAG counter = displacement of TO-PRO-1 from CAG DNA duplex, counter-screen for rCAG RNA repeat binder project, biochemical, fluorescence, TO-PRO-1 dye, d(CAG) DNA oligo; actives 94% (n = 4,300); d(CAG) DNA oligo TO-PRO-1 dye displacement; inhibition, % at 3 µM; shares compounds with rCAG binder-1;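 active = inhibition above its plate's cutoff, the mean test-well inhibition plus 3 SD, cut at about 4.8% in these data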;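 note: 0% = DNA dye mix with DMSO and 100% = 100 µM mitoxantrone; hits displace the dye from DNA and so lower well fluorescence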
DNA CAG DR = inhibitors of DNA CAG/GTC TO-PRO-1 complex, dose response, counter-screen for rCAG RNA repeat binder project, biochemical, fluorescence, TO-PRO-1 dye; IC50, µM; actives 20% (n = 250); shares compounds with rCAG binder-1; DNA CAG/GTC duplex TO-PRO-1 dye displacement fluorescence; in the data active = IC50 below about 10 µM
dCAG DNA bind = TO-PRO-1 dye complex inhibitors on d(CAG) DNA, dose response, counter-screen, biochemical, fluorescence, late stage; shares compounds with rCAG binder-1; d(CAG) DNA duplex TO-PRO-1 dye displacement; IC50, µM; actives 80% (n = 30)
rCAG binder-2 = molecules binding r(CAG) RNA repeats, late stage dose response, late-stage follow-up, biochemical, fluorescence, dose response, powder samples; shares compounds with rCAG binder-1; r(CAG) RNA TO-PRO-1 dye displacement; IC50, µM; actives 100% (n = 30); AID 720651, 2013
* marks the source's active call; other numbers are inactive results; i = inactive; / = not tested or not shown. Unless noted, the rule behind the calls is not given here.

SMILES	rCAG binder-1	NadD inh	bovine MsrA act	MsrA inh	rCAG binder conf	DNA CAG counter	others
Cc1ccc(SCCC(=O)NNC(=O)c2ccccc2F)cc1	1	9	-3	-1	/	/
O=C(CC1S/C(=N/N=C/c2cccs2)NC1=O)Nc1ccc(Cl)cc1 (stereo unspecified)	24	6	-4	1	/	/
O=C(Nc1ccc(Cl)cc1)Nc1ccccc1NS(=O)(=O)c1cccs1	43*	0	-3	0	39*	10*
COc1ccc(-c2c(-c3ccc4c(c3)OCO4)c3ccccc3n2C)cc1	8	3	-6	0	/	/
CCOC(=O)c1cccc(NC(=O)c2ccc3c(c2)C(=O)N(CC2CCCO2)C3=O)c1 (stereo unspecified)	-4	-4	-13	-2	/	/
Cc1ccc(S(=O)(=O)N2C(c3ccc(Cl)c(Cl)c3)CC=C(C(=O)O)C2c2ccc(Cl)cc2)cc1 (stereo unspecified)	82*	/	/	1	83*	52*
O=[N+]([O-])c1ccc2nc(NS(=O)(=O)c3ccc(F)cc3)sc2c1	43*	-3	-3	2	28	4
COc1cc(/C=N/NS(=O)(=O)c2ccc3ccccc3c2)ccc1OCc1ccc(C(=O)O)cc1	48*	8	-2	2	40*	11*
CCc1nnc(NS(=O)(=O)c2ccc(NCc3cc(Cl)ccc3O)cc2)s1	65*	8	-1	1	46*	14*
CCc1ccc(-c2cc(C(=O)Nc3ccc(S(=O)(=O)NC(C)=O)cc3)c3ccccc3n2)cc1	58*	13	-8	4	63*	29*
CO[C@@H]1[C@@H](OC(N)=O)[C@@H](O)[C@H](Oc2ccc3c(O)c(NC(=O)c4ccc(O)c(CC=C(C)C)c4)c(=O)oc3c2C)OC1(C)C	50*	2	-9	1	56*	26*
C=C1CCN([C@@H](C)C(=O)NCc2ccc(Cl)cc2)S(=O)(=O)c2ccccc21	-3	0	-8	0	/	/
Cc1nn(CCc2nc(-c3ccco3)cs2)c2[nH]c(=O)cc(C(F)(F)F)c12	58*	15	-13	-1	13	1
CC(C)CCN1C(=O)c2ccc(C(=O)Nc3ccc(O)cc3C(=O)O)cc2C1=O	98*	2	-1	0	84*	51*
COc1ccccc1OCC(=O)Nc1sc2c(c1C(=O)NCC1CCCO1)CCC2 (stereo unspecified)	-3	-5	-10	0	/	/
COc1cccc2c1OC1(N3CCOCC3)CCCCC1C2C[N+](=O)[O-] (stereo unspecified)	5	-8	-5	-1	/	/
COC(=O)c1ccc(NS(=O)(=O)c2ccc(S(=O)(=O)N3CCOCC3)cc2)cc1	10	-2	-1	1	/	/
CC(C)C[C@H]1CN([C@@H](Cc2ccc(O)cc2)CN2CCC[C@@H]2CN2C(=S)NC[C@@H]2Cc2ccccc2)C(=S)N1CC1CCCCC1	9	22	-2	0	/	/
Cn1c(NC(=O)/C=C/c2c(F)cccc2Cl)cc(=O)n(C)c1=O	-1	-7	-5	0	/	/
